Inconclusive results are not listed. Activity calls are given as the source filed them. Unless noted, the call rests on the fitted dose curve.
Tests used:
[1] = biological target: Estrogen receptor (Homo sapiens) (UniProt P03372); assay: qHTS assay for small molecule antagonists of estrogen receptor alpha signaling (AID 588513; active means well fitted curve in the direction sought with a large enough effect in the signal ratio, with a control signal flat, not every such curve was filed as active; the % refers to the signal ratio; further: on the % scale 0 is the no-effect control and ±100 the full control effect); details: ER-alpha-UAS-bla HEK293, beta-lactamase ratio, antagonist mode; series mostly up to 76.9 µM
Sequence of Estrogen receptor (Homo sapiens) (P03372 whole entry, looked up): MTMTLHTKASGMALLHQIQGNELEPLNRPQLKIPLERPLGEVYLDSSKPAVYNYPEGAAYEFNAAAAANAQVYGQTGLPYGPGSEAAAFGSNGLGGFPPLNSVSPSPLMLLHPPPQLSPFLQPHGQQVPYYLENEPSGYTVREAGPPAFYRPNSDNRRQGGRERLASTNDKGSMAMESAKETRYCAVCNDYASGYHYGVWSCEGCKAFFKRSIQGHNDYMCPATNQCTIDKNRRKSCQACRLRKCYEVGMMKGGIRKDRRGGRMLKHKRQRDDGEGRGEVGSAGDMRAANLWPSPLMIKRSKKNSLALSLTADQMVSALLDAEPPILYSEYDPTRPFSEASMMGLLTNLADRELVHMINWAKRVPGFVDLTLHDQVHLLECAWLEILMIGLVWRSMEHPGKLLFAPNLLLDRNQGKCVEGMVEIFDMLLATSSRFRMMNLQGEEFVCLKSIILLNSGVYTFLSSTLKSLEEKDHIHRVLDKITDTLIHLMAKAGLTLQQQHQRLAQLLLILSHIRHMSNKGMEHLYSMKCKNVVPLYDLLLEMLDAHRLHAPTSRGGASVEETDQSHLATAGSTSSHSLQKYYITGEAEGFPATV
Outline: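 Antagonist-mode qHTS in ER-alpha-UAS-bla HEK 293 cells: compound titration, 0.5nM estradiol for 18 h, CCF4 fluorescence, Hill-derived IC50.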

[2] = biological target: Estrogen receptor (Homo sapiens) (UniProt P03372); assay: qHTS assay for small molecule agonists of estrogen receptor alpha signaling (AID 588514); details: ER-alpha-UAS-bla HEK293, beta-lactamase ratio, 18 h; series mostly up to 76.8 µM;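 further: 0% = vehicle only and 100% = reference agonist; nearly all actives have a fitted effect of over 70% in size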
Outline: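 Read-out: CCF4 fluorescence from a beta-lactamase reporter in ER-alpha-UAS-bla HEK 293 cells after 18 hrs of compound exposure at 37 C. Normalized to 20 nM 17-beta-estradiol (100%) and DMSO (0%).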

[3] = qHTS assay for small molecule antagonists of peroxisome proliferator-activated receptor delta signaling (AID 588535); details: HEK293T PPARd-UAS-bla, beta-lactamase FRET ratio, 18 h; 460 nm channel;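 further: cells co-treated with a PPAR-delta agonist as stimulator during compound exposure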
Outline: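 Antagonist-mode qHTS using GeneBLAzer PPAR-delta-UAS-bla HEK293T cells; compound exposure 18 hrs at 37 C over a titration. Ratiometric CCF4 fluorescence at 460/530 nm; concentration-response points fitted to the Hill equation.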

[4] = biological target: Vitamin D3 receptor (Homo sapiens) (UniProt P11473); assay: qHTS assay for small molecule antagonists of vitamin D receptor signaling (AID 588541); details: HEK293T VDR-UAS-bla, beta-lactamase ratio, antagonist mode; series mostly up to 76.7 µM;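 further: receptor activated by calcitriol during compound treatment; on the % scale 0 is the no-effect control and ±100 the full control effect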
Sequence of Vitamin D3 receptor (Homo sapiens) (P11473 whole entry, looked up): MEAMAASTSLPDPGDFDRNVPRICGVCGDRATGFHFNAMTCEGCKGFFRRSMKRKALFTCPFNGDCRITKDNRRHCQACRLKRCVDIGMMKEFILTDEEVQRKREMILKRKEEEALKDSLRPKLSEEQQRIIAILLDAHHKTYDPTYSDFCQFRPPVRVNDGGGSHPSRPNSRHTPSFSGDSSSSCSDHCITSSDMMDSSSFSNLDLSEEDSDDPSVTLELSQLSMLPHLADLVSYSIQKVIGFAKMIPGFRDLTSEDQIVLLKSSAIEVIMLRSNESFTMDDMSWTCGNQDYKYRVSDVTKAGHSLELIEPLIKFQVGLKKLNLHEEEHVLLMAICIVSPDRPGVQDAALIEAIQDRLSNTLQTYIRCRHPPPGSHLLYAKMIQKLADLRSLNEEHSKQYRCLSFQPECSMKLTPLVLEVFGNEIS
Outline: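 Antagonist-mode beta-lactamase reporter assay: HEK293T VDR-UAS-bla cells were exposed to titrated compound alongside 1-alpha,25-dihydroxyvitamin D3 at 3 nM final for 16 h. Values were normalized to the 50 nM agonist control and DMSO basal, with IC50 and efficacy from Hill equation fits.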

[5] = qHTS assay for small molecule agonists of retinoid X receptor alpha signaling (AID 588544); details: HEK293T RXRa-UAS-bla, beta-lactamase reporter, 18 h; 530 nm emission;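 on activation: 0% = DMSO basal wells and 100% = reference agonist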
[6] = biological target: Retinoic acid receptor RXR-alpha (Homo sapiens) (UniProt P19793); assay: as above; details: HEK293T RXRa-UAS-bla, beta-lactamase reporter, 18 h; series mostly up to 76.7 µM
Sequence of Retinoic acid receptor RXR-alpha (Homo sapiens) (P19793 whole entry, looked up): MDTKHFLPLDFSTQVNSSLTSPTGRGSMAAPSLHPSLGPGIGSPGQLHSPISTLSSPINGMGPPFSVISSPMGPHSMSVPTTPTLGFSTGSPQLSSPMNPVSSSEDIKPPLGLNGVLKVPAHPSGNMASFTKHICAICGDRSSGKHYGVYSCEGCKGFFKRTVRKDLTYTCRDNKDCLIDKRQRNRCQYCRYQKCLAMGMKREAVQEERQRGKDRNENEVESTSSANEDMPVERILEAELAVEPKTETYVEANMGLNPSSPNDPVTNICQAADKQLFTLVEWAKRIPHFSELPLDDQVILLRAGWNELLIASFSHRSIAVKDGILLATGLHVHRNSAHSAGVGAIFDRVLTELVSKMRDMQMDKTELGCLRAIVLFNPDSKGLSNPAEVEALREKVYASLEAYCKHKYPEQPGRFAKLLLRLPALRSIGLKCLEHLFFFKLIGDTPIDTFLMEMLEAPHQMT

[7] = biological target: Thyroid hormone receptor beta (Homo sapiens) (UniProt P10828); assay: qHTS assay for small molecule agonists of thyroid hormone receptor beta signaling (AID 588545); details: TR-UAS-bla GripTite HEK 293, beta-lactamase ratio, agonist mode, 18 h; series mostly up to 76.7 µM
Sequence of Thyroid hormone receptor beta (Homo sapiens) (P10828 whole entry, looked up): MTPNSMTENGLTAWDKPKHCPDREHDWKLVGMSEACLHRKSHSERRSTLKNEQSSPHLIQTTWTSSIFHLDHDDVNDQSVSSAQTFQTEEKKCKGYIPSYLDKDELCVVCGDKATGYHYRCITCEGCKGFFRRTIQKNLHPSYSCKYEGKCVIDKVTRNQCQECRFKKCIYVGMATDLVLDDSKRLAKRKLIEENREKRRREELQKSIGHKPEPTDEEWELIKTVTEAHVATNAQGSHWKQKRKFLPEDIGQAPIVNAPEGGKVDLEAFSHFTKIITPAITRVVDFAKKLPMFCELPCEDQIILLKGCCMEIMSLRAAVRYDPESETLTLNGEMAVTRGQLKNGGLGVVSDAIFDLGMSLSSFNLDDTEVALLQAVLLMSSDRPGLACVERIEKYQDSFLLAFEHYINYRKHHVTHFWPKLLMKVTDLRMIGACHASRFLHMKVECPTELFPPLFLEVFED
Outline: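 HEK 293 TR-UAS-bla; agonist mode; 18 hrs, 37 C; CCF4, ex 405/em 460 and 530 nm; norm. T3 10 nM = 100%, DMSO = 0%; Hill fit → EC50, efficacy.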

[8] = qHTS assay for small molecule antagonists of retinoid X receptor alpha signaling (AID 588546; active means well fitted inhibition curve with a large enough effect in the signal ratio, with a control signal flat, not every such curve was filed as active; the % refers to the signal ratio;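 further: cells stimulated with 9-cis-retinoic acid as agonist; on the % scale 0 is the no-effect control and ±100 the full control effect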); details: HEK293T RXRa-UAS-bla, beta-lactamase ratio, antagonist mode; measured here: W530 green channel, cytotoxicity proxy
Outline: (§1)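 Beta-lactamase reporter inhibition, read as CCF4 fluorescence ratio (ex 405, em 460/530 nm) after 2 h at RT. HEK293T UAS-bla cells, 2500/well, were stimulated with 9-cis-RA at 500 or 100 nM final alongside test compound for 18 h at 37 C.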

[9] = biological target: Retinoic acid receptor RXR-alpha (Homo sapiens) (UniProt P19793); assay: as above; details: HEK293T RXRa-UAS-bla, beta-lactamase ratio, antagonist mode
Outline: as §1

[10] = biological target: Thyroid hormone receptor beta (Homo sapiens) (UniProt P10828); assay: qHTS assay for small molecule antagonists of thyroid hormone receptor beta signaling (AID 588547; active means well fitted inhibition curve with a large enough effect in the signal ratio, with a control signal flat, not every such curve was filed as active; the % refers to the signal ratio;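 further: cells stimulated with 0.4 nM T3 agonist during compound exposure; on the % scale 0 is the no-effect control and ±100 the full control effect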); details: TR-UAS-bla HEK293, beta-lactamase ratio, antagonist mode, 18 h
Outline: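 Inhibition of T3-driven (0.4nM final) beta-lactamase reporter activity was measured over 0.59 nM to 92 uM compound after 18 h at 37 C. The cells were GripTite HEK293 TR-UAS-bla in charcoal/dextran-stripped serum, with CCF4 ratio read-out and IC50 from Hill fits.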

[11] = qHTS assay for small molecule activators of the nuclear factor-kappa B (NF-kB) signaling pathway (AID 651749; active means well fitted activation curve with a large enough effect in the signal ratio; the % refers to the signal ratio; further: % of control where 0% means no effect); details: NF-kB-bla ME-180 cells, beta-lactamase FRET ratio, 16 h; activation: stronger effect = higher value
Outline: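 FRET-based beta-lactamase detection in ME-180 cells reports NF-kB response-element-driven transcription following overnight (16 hr) compound treatment.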

[12] = qHTS assay for environmental chemicals that activate the Aryl hydrocarbon Receptor (AhR) signaling pathway (AID 651777; active means well fitted curve in the direction sought with a large enough effect; an effect the other way counts as inactive or inconclusive; further: % of control where 0% means no effect; nearly all actives have a fitted effect of over 15% in size); details: 1A2-DRE human hepatoma cells, luciferase, 24 h; activation: stronger effect = higher value
Outline: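 Reporter gene assay: hepatoma cells with DRE/CYP1A2-luciferase, 24 hr compound incubation at 37 C, 5% CO2, luminescence after One-Glo (30 min, RT).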

[13] = biological target: Peroxisome proliferator-activated receptor alpha (Homo sapiens) (UniProt Q07869); assay: qHTS assay for small molecule agonists of the peroxisome proliferator-activated receptor alpha (PPARalpha) signaling pathway (AID 651778; active means well fitted curve in the direction sought with a large enough effect; an effect the other way counts as inactive or inconclusive; further: % of control where 0% means no effect); details: PathHunter PPARalpha complementation, chemiluminescence, 6 h; max response: stronger effect = higher value
Sequence of Peroxisome proliferator-activated receptor alpha (Homo sapiens) (Q07869 whole entry, looked up): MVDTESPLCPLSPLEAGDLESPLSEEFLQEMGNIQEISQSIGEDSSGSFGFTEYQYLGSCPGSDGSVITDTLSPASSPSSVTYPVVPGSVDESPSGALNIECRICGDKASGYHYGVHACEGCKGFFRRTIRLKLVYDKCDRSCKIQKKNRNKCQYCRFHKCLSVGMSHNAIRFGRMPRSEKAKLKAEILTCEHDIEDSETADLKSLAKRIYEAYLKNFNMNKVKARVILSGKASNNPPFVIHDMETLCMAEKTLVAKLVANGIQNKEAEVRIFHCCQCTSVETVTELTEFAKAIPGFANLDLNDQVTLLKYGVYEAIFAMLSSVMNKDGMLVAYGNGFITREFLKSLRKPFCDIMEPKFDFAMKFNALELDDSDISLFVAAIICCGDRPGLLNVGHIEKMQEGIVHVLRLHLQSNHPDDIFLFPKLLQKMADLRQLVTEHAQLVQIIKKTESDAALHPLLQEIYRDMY
Outline: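 Chemiluminescence from complemented enzyme reported PPARalpha activation in cells after 6 hr of compound treatment at 37 C. The detection reagent was incubated for 60 min at room temperature, and compounds were scored as agonists.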

[14] = qHTS assay for small molecule agonists of the antioxidant response element (ARE) signaling pathway measured by Nrf2-dependant transcriptional activity - cell viability counter screen (AID 720653; active means well fitted curve in the direction sought with a large enough effect in the repeat runs; an effect the other way counts as inactive or inconclusive; further: on the % scale 0 is the no-effect control and ±100 the full control effect); details: ARE-bla HepG2 viability, CellTiter-Glo ATP luminescence, 16 h; max response: stronger effect = lower value
Outline: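 Cytotoxicity counter screen: intracellular ATP quantified by CellTiter-Glo luminescence in the same ARE-bla HepG2 plates, after 16 h compound exposure and a 2 h beta-lactamase substrate step.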

[15] = qHTS assay for cell viability of HEK293 cells (AID 743288; active means well fitted curve in the direction sought with a large enough effect; an effect the other way counts as inactive or inconclusive; further: on the % scale 0 is the no-effect control and ±100 the full control effect; nearly all actives have a fitted effect of over 50% in size); details: ATP luminescence (CellTiter-Glo), 18 h; max response: stronger effect = lower value
Outline: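 HEK293, 18 h, 37 C, ATP luminescence. Cells at 2,000/well were allowed at least 5 h to settle before dosing; CellTiter-Glo developed 30 min at RT.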

[16] = qHTS assay for cell viability of the p53RE-bla HCT-116 cell line (AID 743292; active means well fitted curve in the direction sought with a large enough effect; an effect the other way counts as inactive or inconclusive; further: on the % scale 0 is the no-effect control and ±100 the full control effect; nearly all actives have a fitted effect of over 55% in size); details: p53RE-bla HCT-116 viability, ATP luminescence, 16 h; series mostly up to 95 µM
Outline: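 ATP-based luminescence, 16 h compound exposure at 37 C, p53RE-bla HCT-116 cells at 4,000/well.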

[17] = biological target: Nuclear receptor subfamily 1 group I member 2 (Rattus norvegicus) (UniProt Q9R1A7); assay: qHTS assay for small molecule activators of the rat pregnane X receptor (rPXR) signaling pathway (AID 651751; call rule not given here; further: 0% is about no effect); details: rPXR reporter cells, luciferase (One-Glo), 24 h
Sequence of Nuclear receptor subfamily 1 group I member 2 (Rattus norvegicus) (Q9R1A7 whole entry, looked up): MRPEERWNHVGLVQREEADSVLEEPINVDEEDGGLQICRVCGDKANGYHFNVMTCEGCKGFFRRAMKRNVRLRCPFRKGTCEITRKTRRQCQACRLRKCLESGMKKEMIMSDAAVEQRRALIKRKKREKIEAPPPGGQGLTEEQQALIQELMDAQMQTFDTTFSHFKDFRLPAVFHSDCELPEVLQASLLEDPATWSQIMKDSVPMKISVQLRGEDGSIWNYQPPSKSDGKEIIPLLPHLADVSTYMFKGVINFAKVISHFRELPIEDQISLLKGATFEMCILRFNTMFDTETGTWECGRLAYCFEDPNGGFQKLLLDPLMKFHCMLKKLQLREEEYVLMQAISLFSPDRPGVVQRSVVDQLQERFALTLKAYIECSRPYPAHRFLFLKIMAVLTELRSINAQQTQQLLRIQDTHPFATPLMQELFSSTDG

[18] = biological target: Vitamin D3 receptor (Homo sapiens) (UniProt P11473); assay: qHTS assay for small molecule agonists of vitamin D receptor signaling (AID 588543); details: HEK293T VDR-UAS-bla, beta-lactamase ratio, 16 h; series mostly up to 76.8 µM;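 further: 0% = DMSO basal and 100% = reference agonist control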
Outline: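 Measured: β-lactamase reporter activity (CCF4, 405 nm excitation, 460/530 nm emission) in HEK293T VDR-UAS-bla cells after 16 h compound exposure at 37 °C. Normalization against 50 nM 1α,25-dihydroxyvitamin D3 and DMSO; Hill-fit EC50.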

[19] = qHTS assay for small molecule agonists of the antioxidant response element (ARE) signaling pathway measured by Nrf2-dependant transcriptional activity (AID 720636; active means well fitted curve in the direction sought with a large enough effect in the repeat runs; an effect the other way counts as inactive or inconclusive;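 further: HepG2 cells with an ARE-driven luciferase reporter; % of control where 0% means no effect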); details: ARE-luc HepG2, Nrf2 luciferase reporter, 16 h; series mostly up to 92.4 µM
Outline: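 Nrf2-dependent transcription is measured in ARE-luc HepG2 cells: compound is applied for 16 hr at 37 C after a 6 hr attachment period, and luciferase activity is quantified by luminescence using ONE-Glo.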

[20] = qHTS assay for small molecule activators of the human pregnane X receptor (PXR) signaling pathway (AID 720659; call rule not given here; further: 0% is about no effect); details: DPX-2 HepG2 CYP3A4-luciferase, 24 h; series mostly up to 92.3 µM

SMILES | Potency [1] | Potency [2] | max response [3] | Potency [4] | max response [5] | Potency [6] | Potency [7] | max response [8] | max response [9] | activity change % (negative = inhibition) [10] | activation [11] | activation [12] | max response [13] | max response [14] | max response [15] | Potency [16] | max response [17] | outcome [18] | Potency [19] | outcome [20]
Cc1ccc(C(=O)c2ccccc2)cc1 | inactive | inactive | -13.1% | inactive | 0.662% | inactive | inactive | 9.26% | -15.9% (inactive) | -19.1% (inactive) | 0.979% (inactive) | -0.234% (inactive) | -3.56% (inactive) | -0.957% (inactive) | -2.28% (inactive) | inactive | 3.11% (inactive) | – | – | –
CCCCC(CC)C(=O)OCCOCCOCCOC(=O)C(CC)CCCC (centres undefined) | inactive | inactive | 37.3% | inactive | 18.8% | inactive | – | -5.42% | -7.08% (inactive) | 12.7% (inactive) | -6.56% (inactive) | – | 0.387% (inactive) | 1.57% (inactive) | -11.7% (inactive) | inactive | 4.7% (inactive) | inactive | inactive | inactive
O=c1[nH]c(=O)c2[nH]cnc2[nH]1 | inactive | inactive | -11.9% | inactive | -13.2% | inactive | – | -4.54% | -1.52% (inactive) | 11.6% (inactive) | -1.45% (inactive) | 0.87% (inactive) | -2.27% (inactive) | 0.287% (inactive) | – | inactive | 0.842% (inactive) | inactive | inactive | inactive
O=C(O)c1ccc(C(=O)O)c(C(=O)O)c1 | inactive | inactive | -62.8% | – | -17.6% | inactive | – | -4.49% | -0.212% (inactive) | 8.09% (inactive) | -0.152% (inactive) | – | – | – | -0.128% (inactive) | inactive | 0.399% (inactive) | – | – | inactive
COC(=O)c1c(Cl)nn(C)c1S(=O)(=O)NC(=O)Nc1nc(OC)cc(OC)n1 | inactive | inactive | -24.6% | inactive | -3.44% | inactive | inactive | -1.74% | -14.3% (inactive) | -5.79% (inactive) | -2.65% (inactive) | -1.75% (inactive) | 0.0687% (inactive) | -2.6% (inactive) | -3.18% (inactive) | inactive | 1.48% (inactive) | inactive | inactive | inactive
CCSC(=O)N(CC(C)C)CC(C)C | inactive | inactive | -16.2% | inactive | -8.61% | inactive | inactive | -7.79% | -2.54% (inactive) | – | -0.513% (inactive) | 0.255% (inactive) | – | -3.63% (inactive) | -1.7% (inactive) | inactive | 2.63% (inactive) | inactive | inactive | inactive
NN(c1ccccc1)c1ccccc1 | inactive | inactive | 23.6% | inactive | -8.85% | inactive | inactive | -11.7% | -14.4% (inactive) | 4.53% (inactive) | -2.86% (inactive) | – | -1.16% (inactive) | -7.4% (inactive) | -10.4% (inactive) | inactive | 1.92% (inactive) | inactive | inactive | –
CCCCOC(=O)c1ccccc1 | inactive | inactive | 0.0882% | inactive | -7.9% | inactive | – | -1.79% | 3.76% (inactive) | – | 0.836% (inactive) | – | -1.04% (inactive) | 21.3% (inactive) | -6.32% (inactive) | inactive | -2.16% (inactive) | inactive | inactive | inactive
CCCC/C=C\CCCCCCCCO | inactive | inactive | 56.8% | inactive | -17% | inactive | inactive | -4.18% | -9.15% (inactive) | 3.63% (inactive) | -0.809% (inactive) | – | – | -0.523% (inactive) | -8.96% (inactive) | inactive | 12.2% (inactive) | inactive | inactive | inactive
COC(=O)c1cccc(C(=O)OC)c1 | inactive | inactive | -2.46% | inactive | -11.8% | inactive | inactive | -14.8% | -0.335% (inactive) | 1.41% (inactive) | – | 1.87% (inactive) | 0.364% (inactive) | -6.37% (inactive) | -8.05% (inactive) | inactive | 2.45% (inactive) | inactive | inactive | –
CC(C)c1ccc2cc(C(C)C)ccc2c1 | inactive | inactive | – | inactive | – | – | – | -11.7% | -6.87% (inactive) | -11% (inactive) | -0.342% (inactive) | 1.48% (inactive) | -0.981% (inactive) | 7.43% (inactive) | -0.947% (inactive) | inactive | 1.57% (inactive) | inactive | – | inactive
CCCCCCCC[Si](Cl)(Cl)Cl | inactive | inactive | -4.76% | inactive | -7.78% | inactive | inactive | -3.5% | -13.9% (inactive) | -0.14% (inactive) | -3.66% (inactive) | 3.53% (inactive) | -0.623% (inactive) | -9.8% (inactive) | – | inactive | 0.644% (inactive) | inactive | inactive | inactive
